Compound activity: PubChem, Sanford-Burnham Center for Chemical Genomics
Rows were chosen to be rich in hits. Some 4% of all compounds tested hit in one or more screens of this group.
tim10-1 inh: growth inhibitors of tim10-1 mutant yeast, primary screen, luminescence, uHTS; hit rate 2.2% among 330,000; inhibition, % at 20 µM; S. cerevisiae tim10-1 ts strain growth, BacTiter-Glo, 24 h; AID 463190, 2010;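 active = inhibition of at least 40%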;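 note: mutant grown at 25 °C; 0% = DMSO wells with yeast and 100% = wells holding no yeast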
NALP1 yeast inh: NALP1 inflammasome inhibitors in reconstituted yeast, colorimetric, S. cerevisiae, triplicate retest; inhibition, % at 10 µM; S. cerevisiae NALP1/ASC/caspase-1 growth, X-gal OD620, 72 h; hit rate 0.61% among 280,000; in the data active = inhibition mostly above about 24%, no sharp cut-off; inactive = mostly below about 32%
TIM10 inh: growth inhibitors of isogenic TIM10 control yeast, primary screen, counter-screen for tim10-1 yeast inhibitor project, luminescence, uHTS; S. cerevisiae TIM10 strain growth, BacTiter-Glo luminescence, 24 h; inhibition, % at 10 µM; hit rate 1.4% among 330,000;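 active = inhibition of 40% or more at the single tested concentration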;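 note: wild-type TIM10 isogenic control strain grown at permissive 25 °C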
NALP3 yeast inh: NALP3 inflammasome inhibitors in reconstituted yeast, primary screen, luminescence, uHTS; Yeast reconstituted NLRP3/ASC/caspase-1, beta-gal luminescence, 24 h; inhibition, % at 10 µM; hit rate 0.39% among 330,000;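 active = inhibition of 50% or more; inactive = inhibition below 50%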;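 note: plate controls were induced DMSO wells for no effect and uninduced yeast grown without galactose for full effect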
tim23-1 inh: growth inhibitors of tim23-1 mutant yeast, primary screen, luminescence, uHTS. hit rate 1.3% among 330,000. S. cerevisiae tim23-1 growth, BacTiter-Glo luminescence, 24 h. inhibition, % at 20 µM;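 active = growth inhibition of the mutant yeast at or above 50%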;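 note: temperature-sensitive mutant grown at 25 °C; plate controls were DMSO-treated mutant yeast for no effect and medium wells lacking yeast for full effect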
tim10 confirm: growth inhibitors of wild-type TIM10 yeast, confirmation, counter-screen for tim10-1 synthetic lethality project, single concentration, luminescence, S. cerevisiae. inhibition, % at 10 µM. shares compounds with TIM10 inh. hit rate 63% among 4,600. S. cerevisiae tim10 strain growth, BacTiter-Glo luminescence, 24 h;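 active = inhibition of yeast growth at or above a set limit in either of two replicates at 10 µM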;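 note: this counterscreen used the strain with wild-type TIM10; 0% = yeast with DMSO and 100% = medium wells lacking yeast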
Active calls of the source: *; . = no result shown; ! = not active in a repeat.

SMILES	tim10-1 inh	NALP1 yeast inh	TIM10 inh	NALP3 yeast inh	tim23-1 inh	tim10 confirm
Oc1cc(OCc2ccccc2)ccc1-c1[nH]ncc1-c1ccccc1	-25.2	10.6	49.9*	29.3	30.1	45.9*
O=C(NNC(=O)C1CCC1)c1ccccc1F	-20.2	.	1.8	20.3	-10.5	.
COc1ccc(N2CCN(C(=O)c3ccc(Oc4ccc(C(F)(F)F)cn4)cc3)CC2)cc1	24.4	14.7	44.3*	7.5	26.1	40.7*
Cc1cccc(NC(=S)N/N=C/c2cccn2Cc2ccc(F)cc2)c1	34.7	22.4	52.6*	28.9	19.5	49.1*
CCC1(CC)C(=O)N(C)C(=O)NC1=NCc1ccccc1	-9.6	9.6	9.8	3.9	-12.6	.
Cc1ccc(N2CC(O)=C(c3nc4ccccc4c(=O)[nH]3)C2=N)cc1C	12.9	-3.6	46.7*	39.8	45.6	21.3
CCOc1ccc(C2=NNC(c3cccnc3)=Nc3ccc(OC)cc32)cc1	14.1	-1.0	51.4*	16.8	10.8	31.2
Cc1cc(/C([O-])=C(/C(=S)Nc2ccc(F)cc2)[n+]2ccccc2)c(C)n1-c1ccc(F)cc1	29.7	-8.6	3.0	22.1	14.3	.
O=C(NC12CC3CC(CC(C3)C1)C2)N1CCN(S(=O)(=O)c2ccc(Cl)cc2)CC1	8.4	-1.4	43.0*	0.1	10.8	3.8
Cc1cc(C)c(NC(=S)NCCCSC2CCCCC2)c(C)c1	34.5	1.7	42.3*	10.7	18.2	26.6
COc1cc(/C=C2/SC(=S)N(CCC(=O)Nc3ccccc3)C2=O)cc(OC)c1OC	14.0	10.0	15.1	25.5	10.2	.
CC(C)CN1C(=O)C(=O)N(CC(=O)Nc2cc(Cl)ccc2Oc2ccccc2)C1=O	34.9	-3.2	42.8*	-4.1	28.4	38.5*
Cc1[nH]c2ccccc2c1C(=O)CN1CCN(C/C=C/c2ccccc2)CC1	-6.5	-6.3	2.9	-0.9	-6.3	.
N=C1/C(=C/c2coc3ccccc3c2=O)C(=O)N=C2SC(c3ccco3)=NN12	-6.2	3.5	4.0	17.6	10.9	.
CC1(CCCN2C(=O)c3ccccc3C2=O)OCCO1	1.9	.	-13.6	13.4	-10.8	.
Cc1cccc(NC(=S)NC(=O)c2oc3ccccc3c2C)n1	4.3	14.2	-5.8	22.0	0.7	.
Cc1ccc(/C=C/C(=O)N2CCN(S(=O)(=O)c3c(C)c(C)cc(C)c3C)CC2)o1	26.1	43.0	40.9*	10.4	30.2	-17.8
Cc1ccc(C(=O)c2c3ccc([N+](=O)[O-])cc3[n+]([O-])n2CCCN)cc1	-2.8	.	-3.8	37.7	2.4	.
COc1ccc(NC(=S)N/N=C2\CC(C)(C)Oc3ccc(O)cc32)cc1	34.9	-3.5	41.1*	6.2	15.8	-11.1
CCn1c(O)c(/C=C2\C=Nc3ccccc32)sc1=O	16.1	-9.2	44.3*	5.0	31.2	-11.4
O=C(CC12CC3CC(CC(C3)C1)C2)N/N=C\c1ccc[nH]1	31.8	26.5	46.2*	-1.3	36.1	34.4*
O=C(N=C1c2ccccc2CN1c1ccc(F)c(F)c1)c1cccnc1	33.0	-19.0	48.6*	5.6	42.4	12.6
O=C(Cc1ccc(-c2ccccc2)cc1)Nc1ncccc1O	16.3	15.8	14.1	16.4	19.9	.
CCN(CC)C(=O)N1CCN(S(=O)(=O)c2c(C)cc(C)cc2C)CC1	28.3	7.7	40.4*	13.7	37.9	23.9
O=C(CSCc1ccc(Cl)cc1)Nc1ccc(S(=O)(=O)N2CCOCC2)cc1	13.0	32.4	42.7*	2.0	24.5	-7.0
SMILES	tim10-1 inh	NALP1 yeast inh	TIM10 inh	NALP3 yeast inh	tim23-1 inh	tim10 confirm
Cc1ccccc1C(=NCCCN(C)C)c1ccccc1C	5.4	25.8	-15.5	8.4	-19.6	.
O=c1c(Cl)c(N/N=C/c2ccc(Br)cc2)cnn1-c1ccccc1	22.9	-8.2	40.3*	6.5	35.8	-3.9
CC(C)N1CC2=C(OC(N)=C(C#N)C2c2cccnc2)/C(=C/c2cccnc2)C1 (stereo not drawn)	1.2	9.6	4.2	25.8	7.8	.
CC(C)CC(NC(N)=O)C(=O)NCCc1ccc(Cl)cc1Cl (stereo not drawn)	16.4	5.1	1.2	10.9	0.2	.
Cc1ccc2[nH]c(C)c(/C=N/Nc3nc4ccccc4s3)c2c1	39.2	-11.4	41.9*	14.5	48.1	59.2*
CC(C)(C)C(=O)Nc1ccc(C(=O)COC(=O)C2=COCCO2)cc1	-5.5	.	3.6	3.6	14.0	.
O=C(CCC1CCCCC1)Nc1ccc(C(=O)c2ccncc2)cc1	34.5	-17.6	43.0*	16.4	43.0	39.2*
CN(CC(=O)Nc1ccc(Cl)cc1F)C1=NS(=O)(=O)c2ccccc21	-3.2	.	-8.1	11.8	-11.5	.
CCOC(=O)c1cnn(-c2nc(-c3ccc(F)cc3)cs2)c1C(F)(F)F	24.8	3.1	45.3*	14.1	22.8	25.9
COc1cc2cc(-c3ccc(OC)c(OC)c3C)nc(N)c2cc1OC	9.6	.	-14.6	7.2	3.8	.
Cc1ccc2nc(N3CCN(C)CC3)c(C#N)cc2c1	8.2	-0.2	5.5	19.3	16.7	.
O=C(c1ccc(Oc2ccc(C(F)(F)F)cn2)cc1)N1CCN(c2ccccc2)CC1	34.6	9.6	25.1	11.7	32.8	.
O=C(NC(=S)NC12CC3CC(CC(C3)C1)C2)c1ccc(F)cc1	19.7	.	43.8*	39.1	46.8	48.2*
COc1ccc(CNC(=S)Nc2ccc(OC)cc2)cc1	8.1	28.9	4.8	5.1	5.0	.
C[C@H](NC(=O)c1ccccc1)C(=O)OCC(=O)Nc1sccc1C(N)=O	-13.5	.	9.7	10.0	-3.4	.
Cc1nc2ccccn2c1C(=O)Nc1ccc(Cl)cc1	20.7	1.6	20.5	16.1	17.0	.
CCOc1ccc(N(C(=O)c2cnccn2)C(C(=O)NC2CCCCC2)c2ccc(O)cc2)cc1 (stereo not drawn)	17.2	-5.2	83.7*	11.1	15.7	-15.9
O=C(Nc1c(F)cccc1F)c1cnc(N2CCN(c3ccccn3)CC2)c2ccccc12	34.8	11.7	43.2*	17.6	30.8	38.2*
CCOC(=O)C1=C(COC(=O)COc2ccc(Br)cc2)NC(=O)NC1C (stereo not drawn)	24.1	.	-8.7	4.4	4.6	.
O=C(c1ccc([N+](=O)[O-])s1)N1CCc2ccccc2C1	33.9	3.4	45.2*	33.8	40.4	22.4
O=C(/C=C/c1ccccc1)Nc1ccc(C(=O)N2CCCCC2)cc1	34.1	-1.7	47.9*	17.8	17.0	26.1
CCCCc1c(C)nc2ccccc2c1SCCC(=O)O	-13.7	1.4	-12.4	24.2	8.5	.
